Reference: PubChem BioAssay

Experiments:
[1] = tested on: Human papillomavirus type 1a protein E7 (residues 44-93); assay: small molecules binding HPV E7 44-93 – biochemical, small-molecule microarray, residues 44-93, 635 nm fluorescence, primary screen (AID 1108); settings: fluorescence 635 nm, higher = more signal;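 note: E7 fragment applied at 1 µg/mL in TBST for 1 h at 4 C; score combines spot fluorescence with its signal to noise ratio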
[2] = hepatitis C replication reporter changes, two-sided – Huh7 cells, luciferase reporter, HCV replication inhibitor project, primary screen (AID 1109); settings: Huh7 HCV replicon luciferase reporter, 48 h; higher = more signal;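 note: huh7 hepatoma cells harbouring a luciferase neomycin HCV replicon reporter; luciferase luminescence as measure of HCV replicon replication; test concentration not given here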
[3] = target: Left-right determination factor 2 (Homo sapiens) (UniProt O00292); assay: small molecules binding LEFTY2 protein – biochemical, small-molecule microarray, 635 nm fluorescence scan, primary screen (AID 1110); settings: higher = more signal
[4] = target: Calmodulin-1 (Homo sapiens) (UniProt P0DP23); assay: small molecules binding calmodulin-1 with EGTA – biochemical, small-molecule microarray, Cy5-labelled CALM1, profiling panel (AID 1111); settings: Cy5-CALM1 binding fluorescence, higher = more signal;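 note: labelled calmodulin applied in Tris saline Tween buffer holding calcium plus EGTA and DTT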
[5] = target: Calmodulin-1 (Homo sapiens) (UniProt P0DP23); assay: small molecules binding Ca-loaded calmodulin-1 – biochemical, small-molecule microarray, Cy5-labelled CALM1, plus calcium, artefact control for SMM control-protein annotation, profiling panel (AID 1112); settings: Cy5-CALM1 binding fluorescence, higher = more signal;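 note: score merges spot fluorescence with signal to noise from triplicate slides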
[6] = probe aWnt5a binding to arrayed compounds – biochemical, biotinylated probe, 635/667 nm fluorescence, primary screen (AID 1113); settings: small-molecule microarray, higher = more signal;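 note: score merges 667 nm fluorescence intensity with signal-to-noise per printed feature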
[7] = probe aShh binding to arrayed compounds – biochemical, biotinylated probe, 635/667 nm fluorescence, primary screen (AID 1114); settings: small-molecule microarray, higher = more signal;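 note: probe is biotin-labelled aShh protein from a stem cell growth factor screen; measures binding of labelled protein to compounds printed on the slide; score merges feature fluorescence at 667 nm with signal-to-noise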
[8] = probe aNog binding to arrayed compounds – biochemical, biotinylated probe, 635/667 nm fluorescence, primary screen (AID 1115); settings: small-molecule microarray, higher = more signal;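 note: probe is biotinylated aNog protein used at 0.15 µg/mL for 1 h at 4 C; z-score combines 667 nm fluorescence of each spot with its signal to noise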
[9] = target: Torsin-1A-interacting protein 1 (Homo sapiens) (UniProt Q5JTV8); assay: compound microarray binding of lysate hLAP1 – cell lysate, small-molecule microarray, COS7 lysate, 635/667 nm fluorescence, primary screen (AID 1116); settings: 635 nm fluorescence, higher = more signal
[10] = target: Alpha-bungarotoxin (Bungarus multicinctus) (UniProt P60615); assay: compounds binding labelled alpha-BTX control protein – biochemical, small-molecule microarray, Alexa647 label, 635/667 nm fluorescence, artefact control for SMM control protein annotation, profiling panel (AID 1117); settings: alpha-BTX-A647 binding fluorescence, higher = more signal
Alpha-bungarotoxin (Bungarus multicinctus), sequence (P60615 whole entry, looked up): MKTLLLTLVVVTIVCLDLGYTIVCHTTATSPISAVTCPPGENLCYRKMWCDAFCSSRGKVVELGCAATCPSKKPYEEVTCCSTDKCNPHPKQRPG

Torsin-1A-interacting protein 1 (Homo sapiens), sequence (Q5JTV8 whole entry, looked up): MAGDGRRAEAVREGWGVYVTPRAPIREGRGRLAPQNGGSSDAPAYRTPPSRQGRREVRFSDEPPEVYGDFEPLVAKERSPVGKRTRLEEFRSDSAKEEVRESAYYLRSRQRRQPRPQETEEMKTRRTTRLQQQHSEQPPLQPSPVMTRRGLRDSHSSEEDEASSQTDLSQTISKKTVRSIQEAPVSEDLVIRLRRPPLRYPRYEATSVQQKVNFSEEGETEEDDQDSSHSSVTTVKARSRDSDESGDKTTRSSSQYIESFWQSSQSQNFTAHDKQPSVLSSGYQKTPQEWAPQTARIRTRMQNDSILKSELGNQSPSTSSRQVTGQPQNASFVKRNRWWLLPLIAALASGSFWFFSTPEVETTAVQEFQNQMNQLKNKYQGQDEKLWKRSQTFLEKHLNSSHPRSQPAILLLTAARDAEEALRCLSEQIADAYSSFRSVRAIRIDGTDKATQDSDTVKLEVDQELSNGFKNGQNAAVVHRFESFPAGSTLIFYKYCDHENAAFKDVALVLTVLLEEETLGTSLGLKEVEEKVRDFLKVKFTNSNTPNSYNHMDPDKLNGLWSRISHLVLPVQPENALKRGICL
Left-right determination factor 2 (Homo sapiens), sequence (O00292 whole entry, looked up): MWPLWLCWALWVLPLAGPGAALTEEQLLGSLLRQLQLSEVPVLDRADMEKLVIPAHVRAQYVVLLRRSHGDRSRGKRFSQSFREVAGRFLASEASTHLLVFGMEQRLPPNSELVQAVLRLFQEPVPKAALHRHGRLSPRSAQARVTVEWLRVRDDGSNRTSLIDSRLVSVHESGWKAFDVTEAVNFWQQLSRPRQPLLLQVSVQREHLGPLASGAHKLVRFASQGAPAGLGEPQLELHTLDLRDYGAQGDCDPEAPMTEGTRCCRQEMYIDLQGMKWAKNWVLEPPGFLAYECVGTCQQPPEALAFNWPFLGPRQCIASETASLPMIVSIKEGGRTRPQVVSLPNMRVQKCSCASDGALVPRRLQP

Structure (SMILES)	composite z-score [1]	z-score [2]	composite z-score [3]	composite z-score [4]	composite z-score [5]	composite z-score [6]	composite z-score [7]	composite z-score [8]	composite z-score [9]	composite z-score [10]
CC=CC1=C(CO)[C@H](O)[C@H]2O[C@H]2[C@@H]1O	-0.342	0.382	1.06	-0.849	-1.1	-0.0236	-0.282	-0.244	-0.193	0.495
COC(=O)[C@H](C)NC(=O)CCC1CC(OC(=O)NCc2cccc3ccccc23)CC2(CCCC(COC(=O)NCc3ccccc3)O2)O1 (stereo not given in full)	1.15	-0.922	0.648	0.426	-0.543	-0.0721	-0.206	-0.495	0.177	0.389
CC(=O)OC[C@H]1O[C@H](CC=NOC(C)CN2CCCc3nc(C)c(C)cc32)C=C[C@@H]1OC(C)=O (stereo not given in full)	0.838	-0.475	0.833	-0.651	-1.2	0.027	0.261	0.134	1	-0.0213
COC(=O)[C@H](C)NC(=O)CCC1CC(OC(=O)NCc2ccc3c(c2)OCO3)CC2(CCCC(COC(=O)NCCC(C)C)O2)O1 (stereo not given in full)	1.37	-0.166	0.694	-0.107	-0.682	-0.0977	-0.0553	-0.0047	0.302	1.48
COc1ccc(OC[C@@H]2CC3[C@@H](c4ccc(Br)cc4)[C@H](C)CC[C@H]3C(=O)O2)cc1 (stereo not given in full)	-0.722	-0.312	0.418	-0.991	-0.642	-0.158	-0.367	-0.0003	0.308	0.287
CCc1cc2c(nc1CC)CCN(CCC(C)=NOC[C@@H](C)[C@H](OCc1ccccc1)C(C)C)C2	-0.461	-1.14	-0.964	-1.3	-0.139	-0.247	-0.0035	-0.411	-0.667	-0.86
O=C1CCCC=C1C(O)COCc1ccccc1 (stereo not given)	-1.61	-0.45	-0.0061	-0.0384	-1.3	0.026	-0.269	-0.172	0.381	0.032
CC(CCN1CCc2nc(-c3ccccc3)c(-c3ccccc3)cc2C1)=NOC(C)CN1CCCc2nc(C)c(C)cc21 (stereo not given)	1.39	-3.08	0.848	0.637	-0.0431	0.0017	0.267	0.378	0.825	1.03
COC(=O)[C@H](C)NC(=O)CCC1CC(OC(=O)NCc2cccc3ccccc23)CC2(CCCC(COC(=O)NCCCN3CCCC3=O)O2)O1 (stereo not given in full)	1.28	-0.0695	0.943	0.895	0.0029	-0.124	-0.455	-0.436	0.919	0.39
CCOC(=O)[C@H](Cc1ccccc1)NC(=O)CCC1CC(OC(=O)NCc2cccc3ccccc23)CC2(CCCC(COC(=O)NCCc3ccccc3OC)O2)O1 (stereo not given in full)	0.881	-1.06	0.584	0.38	-0.298	-0.195	0.191	-0.138	0.135	0.635
CCOC(=O)[C@H](CC(C)C)NC(=O)CCC1CC(OC(=O)NCc2ccc3c(c2)OCO3)CC2(CCCC(COC(=O)NCCc3ccccc3OC)O2)O1 (stereo not given in full)	1.31	-0.621	0.613	0.618	-0.375	-0.298	-0.0626	-0.41	0.389	0.556
O=C1C[C@@H](O)[C@@H](O)[C@@H]2[C@@H]3C(=O)N(Cc4ccccc4)C(=O)[C@@H]3CC[C@H]12	-0.234	-0.0156	0.804	0.0302	-0.344	-0.0869	-0.138	0.0369	0.432	0.848
CCCNC(=O)OC[C@H]1O[C@H](CCON=C[C@@H](NS(=O)(=O)c2ccc(C)cc2)[C@H](C)C=CCC(=O)OC)C=C[C@@H]1Oc1ccc(OC)cc1	0.186	-1.65	0.65	-1.21	-1	-0.117	-0.138	-0.0312	0.247	0.0462
C=CC[C@@H]1C=CC(ON=C(C)C)[C@@H](CO)O1 (stereo not given in full)	-1.17	0.931	0.0335	-0.253	0.0283	-0.0701	-0.2	-0.303	-0.275	-0.139
CCN1C(=O)[C@H]2[C@H]3[C@H](O)[C@H](O)CC(=NO[C@@H](C)c4cc(-c5c(C)cc(C)cc5C)no4)[C@@H]3CC[C@H]2C1=O	1.02	-0.946	0.685	0.224	-0.525	-0.0799	-0.0146	-0.177	0.952	1.02
CON=C1c2cc(OC)ccc2O[C@H](c2cccc(OC)c2)[C@H]1O	0.365	7.91	0.601	-0.332	-0.729	-0.0165	0.172	-0.0211	0.646	-0.0531
COC(=O)C(C(=O)OC)C1CCCC(=O)C1 (stereo not given)	0.549	0.593	0.576	-0.385	-0.645	-0.104	-0.107	-0.0446	0.526	0.0087
O=C1C2=CC[C@H]3C(=O)N(C4CCCCC4)C(=O)[C@H]3[C@H]2[C@H](O)[C@@H]2O[C@H]12	-1.46	-5.43	-0.0026	-0.883	-0.828	-0.206	-0.282	-0.307	-0.11	-0.635
